Screening results deposited in PubChem BioAssay by National Center for Advancing Translational Sciences (NCATS).
HP1b binding inh: HP1-beta chromodomain-methylated histone interaction inhibition | AlphaScreen HP1-beta / biotin-H3K9me3 peptide binding | Potency, µM (titrated, usually from 114 µM), inactives show top-dose activity change, negative = inhibition, usual class: inhibitors | 390,000 tested, 0.56% active | AID 540317; note: nearly all actives have a fitted effect of over 70% in size
Target sequence (P83916 whole entry, looked up): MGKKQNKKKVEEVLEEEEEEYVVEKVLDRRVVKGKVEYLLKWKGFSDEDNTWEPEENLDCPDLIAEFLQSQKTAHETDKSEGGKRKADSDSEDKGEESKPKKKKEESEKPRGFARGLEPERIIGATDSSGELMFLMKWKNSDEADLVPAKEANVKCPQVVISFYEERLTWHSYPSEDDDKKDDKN
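HP1-beta protein (50 nM final) preincubated 30 min at room temperature with biotinylated H3(1-18)K9me3 peptide (50 nM) in PBS pH 7.4, 0.01% Tween-20, then compound added for 30 min. AlphaScreen streptavidin donor/nickel chelate acceptor beads (10 ug/mL final), 30 min dark, luminescence read.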
BAZ2B inh: inhibitors of human BAZ2B bromodomain; Q9UIF8; AlphaScreen BAZ2B-H3K14Ac peptide displacement; Potency, µM (highest dose often 114 µM), without a hit: at the top dose activity change, negative = inhibition, hits mostly inhibitors; 360,000 tested, 4.4% active; AID 504333; note: % is set by controls: 0 for no effect and ±100 for the full control effect; nearly all actives have a fitted effect of over 60% in size
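Multi-concentration screen (max 110 uM) measuring displacement of acetylated histone H3 peptide from BAZ2B by AlphaScreen, using 50 nM protein, 50 nM peptide and 10 ug/mL streptavidin donor plus Ni-chelate acceptor beads.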
PLK1 PBD inh: inhibitors of human PLK1 polo-box domain binding. Potency, µM, inactives show max response, negative = inhibition, actives largely listed as inhibitors. 360,000 tested, 2.8% active. Plk1 PBD binding of FITC phosphopeptide, fluorescence polarization; note: series mostly up to about 57 µM; % is set by controls: 0 for no effect and ±100 for the full control effect; nearly all actives have a fitted effect of over 65% in size
12-LOX inh: blocks human arachidonate 12S-lipoxygenase; Potency, µM (series often up to 108 µM), for inactives: at the highest dose activity change, negative = inhibition, most hits filed as inhibitors; purified 12hLO, xylenol orange hydroperoxide absorbance; P18054; 580,000 tested, 1.1% active; AID 1671190; note: % is set by controls: 0 for no effect and ±100 for the full control effect
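Hydroperoxide product was detected by ferrous iron/xylenol orange as the 573 to 405 nm absorbance ratio. Arachidonic acid at 40 uM (final) was turned over for 30 min at room temperature by 150 nM human 12hLO, pH 7.0 Hepes buffer, after 15 min compound preincubation.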
JMJD2A Tudor inh: JMJD2A Tudor domain (human) inhibition | O75164 | AlphaScreen JMJD2A-Tudor / H3K4me3 peptide binding | Potency, µM (top dose mostly 114 µM), inactives show at the top dose activity change, negative = inhibition, usual class: inhibitors | 390,000 tested, 4.4% active; note: % is set by controls: 0 for no effect and ±100 for the full control effect; nearly all actives have a fitted effect of over 50% in size
G9a block: inhibitors of human histone lysine methyltransferase G9a; Q96KQ7; G9a H3K9 monomethylation, AlphaScreen, 2 h; Potency, µM (series often up to 102 µM), without a hit: at the highest dose activity, negative = inhibition, usual class: inhibitors; 350,000 tested, 8.8% active; note: % is set by controls: 0 for no effect and ±100 for the full control effect; nearly all actives have a fitted effect of over 75% in size
Target sequence (Q96KQ7 913-1193 limits assumed): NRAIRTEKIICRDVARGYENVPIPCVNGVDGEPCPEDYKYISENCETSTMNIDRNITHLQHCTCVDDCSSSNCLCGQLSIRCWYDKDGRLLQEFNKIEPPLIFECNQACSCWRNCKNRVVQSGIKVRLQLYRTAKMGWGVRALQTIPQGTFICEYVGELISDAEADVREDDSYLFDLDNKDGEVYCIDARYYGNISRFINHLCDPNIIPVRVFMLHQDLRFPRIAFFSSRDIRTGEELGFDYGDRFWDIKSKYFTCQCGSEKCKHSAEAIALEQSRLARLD
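Enzyme 20 nM + cpd, 15 min RT; add b-H3K9 pep 500 nM / SAM 20 uM; 2 h RT; anti-H3K9me1 Ab 0.5 ug/mL + SA donor / anti-rabbit acceptor beads 20 ug/mL each, 10 min; AlphaScreen read.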
* hit, by the source's call; ? = inconclusive; . = not tested or not shown; [ ] = dose if it differs, or a comment. Most compounds without a hit are left out; they make up all but 9% or so of the library. Calls come from the whole dose curve; as a rule, active = well fitted curve in the direction sought with a large enough effect; inconclusive = small, poorly fitted or top-dose-only effect, or another doubt; inactive = no such curve, though single readings can be large; an effect the other way counts as inactive or inconclusive. Potency is the fitted concentration of half-maximal effect.

SMILES	HP1b binding inh	BAZ2B inh	PLK1 PBD inh	12-LOX inh	JMJD2A Tudor inh	G9a block
COc1cc(/C=C2/S/C(=N/S(=O)(=O)c3ccccc3)NC2=O)c([N+](=O)[O-])cc1OC	-4%	71µM*	27µM*	-23%	-28%[57.1 µM]	-12%[12.7 µM]
CC(C(=O)Nc1ccccc1C(=O)N1CCCC1)n1nnc2ccccc21 (configuration not stated)	3%	5%	-22%	-21%	-11%	18µM*
Cc1ccc(SCC(=O)NC2(C#N)CCCCCC2)nc1	.	.	.	-22%	.	.
C=CCc1ccccc1OCC(=O)OCCNC(=O)c1cccnc1	37%	?	-16%	40µM*	?	?
CCOC(=O)c1sc(NC2CC2)nc1C(F)(F)F	.	.	.	-5%	.	.
C=CCOc1ccc(/C=C2\SC(=Nc3cccnc3)NC2=O)cc1	28%	-28%	-2%	0%	-17%	.
CCC(C)NCCCCOc1ccc(Br)cc1 (configuration not stated)	?	?	-6%	-10%	1.6µM*	8.9µM*
O=C1/C(=C/c2cccc(Br)c2)SC(=S)N1CCC(=O)N(CCO)c1ccccc1	-24%	?	-2%	0%	32µM*	.
O=C(NCC1CC1)c1onc(CSc2nc3ccccc3[nH]2)c1C(=O)NCC1CC1	32%	?	?	-3%	-14%	.
Cc1ccc(NC(=O)CC(NCC2CCCO2)C(=O)O)cc1C (configuration not stated)	12%	-30%	0%	1%	-13%	2.2µM*
COC(=O)c1ccc(C2C(C#N)=C(N)Oc3cc(O)ccc32)cc1 (configuration not stated)	29%	-30%	-13%	25µM*	?	-22%
CN(C(=O)Cc1noc2ccccc12)c1ccccc1	13%	-1%	3%	-10%	7%	-1%
COCc1nc(-c2ccc3c(c2)OCCCO3)cs1	.	.	.	-32%	.	.
COc1ccc(OC)c(NC(=O)Cn2nc3ccc(SC(C)C)nn3c2=O)c1	.	.	.	0%	.	.
CCCCCCNc1nc2ccccc2nc1NS(=O)(=O)c1ccc(OC)cc1	.	.	.	38%	.	.
COc1ccc(S(=O)(=O)N2CCN(c3nc(-c4cccnc4)nc4ccccc34)CC2)cc1	24%	-2%	1%	6%	-17%	?
COc1cccc(CC(=O)N[C@@H]2CN(Cc3ccncc3)C[C@H]2CN(C)C)c1	.	.	.	90%	.	.
CC(=O)Oc1ccc2oc(-c3ccccc3)c(C(N)=O)c2c1	-12%	-8%	27µM*	.	-13%[11.4 µM]	26%[59 µM]
O=C1N=C(N2CCOCC2)S/C1=C1\C(=O)N(Cc2ccccc2)c2ccccc21	27%	21%	-9%	?	-15%	15%[59 µM]
CN(C)c1ccc(/C=N/NC(=O)c2ccccc2)cc1	28%	-30%	-5%	15%	-17%	-41%
COc1ccc(Nc2ccc3c(c2)=NC2(CCCCC2)[N+]=3[O-])cc1	?	40µM*	-16%	0%	22µM*	?
Cc1ccc(C(=O)C2=C(O)C(=O)N(c3ncccn3)C2c2ccccc2F)o1 (configuration not stated)	56%	-19%	-2%	?	1%	?
Cc1cc(-c2n[nH]c(=S)n2/N=C/C=C/c2ccco2)n[nH]1	4%	50µM*	-27%	?	2.8µM*	2.5µM*
Cc1cc(NC(=O)COc2ccccc2C)ccc1NC(=O)c1ccco1	-1%	-19%	-14%	5%	-17%	15%
COc1ccc(CN2C(=O)c3cccnc3C2Nc2ccc(OC)c(Cl)c2)cc1 (configuration not stated)	-16%	?	-15%	?	50µM*	?
SMILES	HP1b binding inh	BAZ2B inh	PLK1 PBD inh	12-LOX inh	JMJD2A Tudor inh	G9a block
C=CCn1c(SCC(=O)NCC(=O)OCC)nnc1-c1cccc(OC)c1	68%	-4%	-21%	-5%	-16%[11.4 µM]	-38%[12.7 µM]
Cc1c(Cl)cn2c(=O)cc(CN3CCN(c4ccccc4)CC3)nc2c1Cl	29%	-14%	-13%	8%	-11%[11.4 µM]	40µM*
COc1cc([N+](=O)[O-])cc(/C=N/NC(=O)Cn2nccc2C)c1O	-11%	45µM*	27µM*	-2%	-33%[11.4 µM]	4%
Oc1ccc2sc(-c3ccccc3O)c(-c3ccc(OCCN4CCCCC4)cc3)c2c1	.	.	3%	?	.	.
CCc1ccc(/C=C/C(=O)c2c(C)cc(C)[nH]c2=O)cc1	42%	5%	-3%	-7%	-3%	56µM*
c1cncc(CN2CCN(Cc3c[nH]c4ccccc34)CC2)c1	.	.	.	0.32µM*	.	.
CCc1nnc(N/N=C\c2ccc(OC(C)=O)c(OC)c2)n1N	33%	?	-3%	?	-25%	?
c1ccc(-c2csc(NNC3=NCCCCC3)n2)cc1	?	?	24µM*	?	-2%[11.4 µM]	10µM*
Cc1ccccc1Nc1nc(-c2sc(NC(=O)c3ccccc3)nc2C)cs1	.	?	.	.	.	35µM*
O=C1C(Cl)=C(Nc2ccccc2O)C(=O)N1c1ccccc1	?	?	8.4µM*	-9%	35µM*	7.9µM*
C=CCNc1nc(N)c([N+](=O)[O-])c(Nc2ccccc2OC)n1	19%	-2%	-15%	0%	-19%	0%
C1CSC2(N1)C1CC3CC(C1)CC2C3 (configuration not stated)	-4%	-2%	-4%	?	-33%	6.3µM*
COc1ccc(Cl)cc1C(=O)NNC(=O)CCNS(=O)(=O)c1ccccc1	30%	.	-17%	-1%	-10%	.
COc1ccc(NC2(c3ccccc3)OC(=O)c3ccccc32)cc1 (configuration not stated)	27%	-16%	-3%	-3%	-15%	23%[59 µM]
CCc1ccc[n+](-c2[nH]c(=O)sc2/C=N/NC([S-])=Nc2ccccc2)c1	-38%	?	21µM*	-20%	?	22µM*
N#CC1=C2SCC(O)(c3ccccc3)N2C(=O)CC1c1cccs1 (configuration not stated)	-5%	?	-10%	-18%	-29%	50µM*
CC(=O)N1CCC(N(Cc2ccc(C)o2)C(=O)Nc2ccccc2F)CC1	28%	-4%	.	2%	-2%	-3%[59 µM]
O=C(O)c1cc(N/N=C2/CC(c3ccccc3)Oc3ccccc32)ccc1Cl (configuration not stated)	-5%	-38%	?	?	?	11µM*
CC1(C)C2CCC(C2)C1(C)NC(=O)CNC1CCCCC1 (configuration not stated)	-26%	50µM*	-9%	0%	-34%[11.4 µM]	13µM*
CCn1c(SCC(=O)Nc2ccccc2F)nnc1-c1ccoc1C	13%	-12%	1%	0%	-11%	2%
C#CCOCCOCCOCCNc1nc(N2CCN(C(=O)[C@H](CCC(=O)O)n3cc(C(N)[C@H](C)CC)nn3)CC2)nc(N2CCN(C(=O)[C@H](Cc3cc4ccccc4[nH]3)n3cc(C(N)[C@H](C)CC)nn3)CC2)n1 (some centres not stated)	.	50µM*	.	.	.	-8%[12.7 µM]
